Screens as filed in PubChem.
ClpP mod: qHTS Assay for Activators of ClpP; purified B. subtilis ClpP, FRET peptide cleavage, 20 min; Potency, µM (doses to about 57.5 µM), for the others: top-dose activity change, negative = active; hit rate 1.9% among 340,000; AID 651965, 2013; active = well fitted falling curve with a large enough effect; inconclusive = small, poorly fitted or top-dose-only effect; inactive = no such curve, though single readings can be large or run the other way; also: potency is read from the fitted curve at half-maximal effect; the source files actives as falling curves though it sought activators and does not explain the sign; nearly all actives have a fitted effect of over 65% in size
Target sequence (P80244 whole entry, looked up): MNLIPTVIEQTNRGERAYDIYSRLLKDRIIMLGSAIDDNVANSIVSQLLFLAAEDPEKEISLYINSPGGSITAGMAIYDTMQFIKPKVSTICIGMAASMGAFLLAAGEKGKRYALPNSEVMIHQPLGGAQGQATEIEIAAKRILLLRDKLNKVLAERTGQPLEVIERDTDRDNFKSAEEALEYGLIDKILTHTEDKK
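FRET quenching reversal measured ClpP activation: 10 microg/mL B. subtilis ClpP at pH 8 with the FRET-FV decapeptide, read at 430 nm after 320 nm excitation. The 20-min minus 0-min signal was scaled between DMSO/no-enzyme wells and ADEP (5.8 microM final).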
IL-1B inflam inh: qHTS for Inhibitors of Inflammasome Signaling: IL-1-beta AlphaLISA Primary Screen | THP-1 LPS/ATP IL-1B secretion, AlphaLISA, 16 h; stronger effect = lower value | activity change, % at 57.5 µM | hit rate 4.7% among 360,000 | AID 743279, 2014; in the data active = activity change below about -50%; inconclusive = mostly about -30% to -49%; also: % is scaled to controls: 0 for no effect and ±100 for the full control effect
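Secreted IL-1B measured by AlphaLISA bead assay after 16 h compound exposure of THP-1 cells; compounds (final up to 57.5 uM) added 1 h before LPS (250 ng/mL) and ATP (1.25 mM) stimulation; lower signal means less secretion.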
TDP1 cell CPT: qHTS for Inhibitors of human tyrosyl-DNA phosphodiesterase 1 (TDP1): qHTS in cells in presence of CPT; chicken DT40 Tdp1-/-;hTDP1 cells + 20 nM CPT, ATP luminescence, 48 h; Potency, µM (series often up to 46.2 µM), inactives show top-dose activity change, negative = growth inhibition, most hits filed as inhibitors; hit rate 12% among 420,000; also: potency is read from the fitted curve at half-maximal effect; % is scaled to controls: 0 for no effect and ±100 for the full control effect; nearly all actives have a fitted effect of over 55% in size
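Chicken DT40 Tdp1-/- cells complemented with human TDP1, 400 cells/well, exposed to compounds plus 20 nM camptothecin for at least 48 h at 37 C; viability read as ATP content by CellTiter-Glo luminescence.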
D3 ag: qHTS of D3 Dopamine Receptor Agonist: qHTS; hit rate 0.58% among 410,000; D3R DiscoveRx beta-arrestin cells, luminescence, 90 min; max activation, %; D(3) dopamine receptor (Homo sapiens), P35462; in the data active = max activation above about 30%; also: 0% is about no effect
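Agonist-mode cell screen: cells plated at 1500/well and incubated overnight at 37 °C, then exposed to library compounds for 90 min at 37 °C. Detection reagent was added for 30–60 min at room temperature, and luminescence was read.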
DRD3 antagonist: qHTS of D3 Dopamine Receptor Antagonist: qHTS; hit rate 2.5% among 360,000; AID 652054, 2013; D3R cells, DiscoveRx beta-arrestin luminescence, antagonist mode; stronger effect = lower value; D(3) dopamine receptor (Homo sapiens), P35462; max response, negative = inhibition, %; in the data active = max response below about -50%; inconclusive = no clear call, values can overlap the other calls; also: % is scaled to controls: 0 for no effect and ±100 for the full control effect
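Cells expressing the human receptor were seeded at 1500 cells/well, incubated overnight at 37 degrees C in 5% CO2, then exposed to library compounds with dopamine controls for 90 minutes at 37 degrees C before luminescent detection.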
TDP1 cell noCPT: qHTS for Inhibitors of human tyrosyl-DNA phosphodiesterase 1 (TDP1): qHTS in cells in absence of CPT. DT40 Tdp1-/- hTDP1 cells, no CPT, ATP luminescence, 48 h. hit rate 15% among 420,000. Potency, µM (doses to about 46.2 µM), without a hit: at the highest dose activity change, negative = growth inhibition, most hits filed as inhibitors; also: potency is read from the fitted curve at half-maximal effect; % is scaled to controls: 0 for no effect and ±100 for the full control effect; nearly all actives have a fitted effect of over 55% in size
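DT40 Tdp1-/-;hTDP1 cells, no CPT (DMSO vehicle only), 400 cells/well; compounds pin-transferred; ≥48 hr, 37 °C; CellTiter-Glo 30 min RT dark, luminescence read.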
Numbers without * were called inactive; ? = inconclusive; / = not tested or not shown; [ ] = remark or other dose. Only some compounds are listed: those with a hit (about 21% of all), similar ones and a draw of the others. Unless noted, calls follow the shape of the dose curve; as a rule, active = well fitted inhibition curve with a large enough effect; inconclusive = small, poorly fitted or top-dose-only effect; inactive = flat fitted curve, though single readings scatter.

SMILES	ClpP mod	IL-1B inflam inh	TDP1 cell CPT	D3 ag	DRD3 antagonist	TDP1 cell noCPT
CCCOc1ccc(CNC(=O)c2ccc3c(c2)N(Cc2ccccc2)CCS3)cc1	4%	/	?	9	/	18µM*
O=C(Nc1cc(Cl)ccc1-n1cncn1)c1ccc([N+](=O)[O-])s1	4%	23	7.3µM*	4	-6	?
CCCCNC(=O)C1CCC(Cn2c(=O)c3sccc3n(Cc3ccccc3)c2=O)CC1 (stereo not given)	1%	/	0%	5	/	4%
CC(=O)Nc1ccccc1-c1nc(CNC(=O)c2ccc(-n3cccn3)cc2)c(C)o1	/	/	-13%[9.04 µM]	/	/	-20%
COc1ccc(CN2CCC[C@]3(N[C@H](c4ccc(C)cc4)[C@@H]4C(=O)N(Cc5ccccc5)C(=O)[C@@H]43)C2=O)cc1	1%	-22	?	3	17	?
O=C(Nc1ccccc1)Nc1nnc(-c2ccccc2)o1	-21%	-102*	29µM*	1	-23	?
CCOc1ccc(N2CC(C(=O)Nc3cccc(C(=O)NC4CC4)c3)CC2=O)cc1 (stereo not given)	1%	6	-1%	-22	23	4%
CC(c1nnnn1C(C)(C)C)N(Cc1cccnc1)Cc1ccccc1Cl (stereo not given)	0%	?	?	1	6	?
COc1ccc(NC(=O)c2cc(-c3cc(F)ccc3OC)n[nH]2)c(OC)c1	-11%	/	26µM*	3	65	?
CCN(N=O)c1ccc(/C=C2\C=Cc3ccccc32)cc1	0%	/	4%	/	/	-26%
Cc1cccc(C)c1Cn1c(C)c(C(=O)NCCC#N)sc1=O	-3%	4	-6%	6	1	-5%
COc1cc(/C=N/NC(=O)CCC(=O)Nc2ccc(Br)cc2)ccc1O	-12%	3	5%	-6	-6	-17%
CC(=O)Nc1ccc(C(=O)Nc2ccc(S(=O)(=O)Nc3nccc(C)n3)cc2)cc1	0%	5	-3%	0	-10	27%
Cc1nc2ccn(Cc3cccs3)c(=O)c2cc1C(=O)N1CCN(c2ccc(F)cc2)CC1	-7%	/	?	-11	/	?
COc1ccc(C(=O)N2CCN(c3ccc(F)cc3)CC2)cc1S(=O)(=O)NC1CC1	1%	-13	-22%	3	11	?
Cc1nc2ccccn2c1-c1ccnn1S(=O)(=O)c1ccc(F)cc1	1%	20	21µM*	9	42	12µM*
CCc1ccc(NC(=O)CSc2nc3nccnc3c(=O)n2CCc2c[nH]c3ccccc23)cc1	3%	/	8.2µM*	-24	/	4.1µM*
CCOC(=O)CSc1nnc2n(-c3ccccc3)c(=O)c3c4c(sc3n12)COC(C(C)C)C4 (stereo not given)	0%	/	?	-2	/	?
COc1ccc(C(=O)c2c(C)oc3ccc(O)cc23)cc1	-3%	0	-9%	-5	-14	1%
COc1cc(/C=N/n2c(=S)[nH]nc(C)c2=O)cc([N+](=O)[O-])c1O	/	12	-1%	-12	-15	6%
COC(=O)c1ccc(-c2cc(CC3(C(=O)OC)CCN(C(=O)OC(C)(C)C)CC3)on2)cc1	0%	-12	23µM*	-8	-3	?
CN1CCN(C(=O)c2cnn3c(C(F)(F)F)cc(-c4cccs4)nc23)CC1	-29%	-2	6%	-6	-13	-30%
CC(C)n1nc(C(=O)Nc2nnc(SCc3c(Cl)cccc3Cl)s2)c2ccccc2c1=O	-14%	41	10µM*	26	39	?
COc1ccc(C(=O)Nc2ccc(Cl)cc2C(=O)NCCN2CCOCC2)cc1	-4%	-56*	-23%	-1	-23	-29%
Cc1cccc(Cn2c(CNS(=O)(=O)c3ccc(C(C)C)cc3)nc3cccnc32)c1	2%	/	?	13	/	15µM*
O=C(CCN1C(=O)/C(=C/c2ccccc2)SC1=S)NC1CCS(=O)(=O)C1 (stereo not given)	0%	-7	-29%	8	5	-15%
